# Test results reported in PubChem BioAssay AID1159580 (chemical genetic matrix, 2015).
# Out of some 5,500 compounds screened, about 2,000 (36%) were called active. Roughly 18% stayed inconclusive and do not appear here. Some of the results follow. A number with no mark means an inactive call. Cut-off read from the data, not from the text of the source: active = normalized growth mostly below about 0.91 (no sharp cut-off); inconclusive = no clear call, values can overlap the other calls; inactive = mostly above about 0.92.
# Assay: chemical genetic growth profiling, strain panel (AID 1159580);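 note: tested at 20 µM; growth read once vehicle control cultures reached saturation at 30 °C; 1 = growth at the plate median or of vehicle wells; lower values mean less growth of the strain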
# Settings: S. cerevisiae deletion strains, growth OD
# [1] = locus YDL101C, strain DUN1, active compounds read low
# [2] = locus YHR030C, strain SLT2, active compounds read low
# [3] = locus YHR079C, strain IRE1, active compounds read low
# [4] = locus YJL095W, strain BCK1, active compounds read low
# [5] = locus YJR066W, strain TOR1, active compounds read low
# [6] = locus YLR113W, strain HOG1, active compounds read low
# [7] = locus YNL183C, strain NPR1, active compounds read low
# [8] = locus YOR231W, strain MKK1, active compounds read low
# [9] = locus YPL256C, strain CLN2, active compounds read low
smiles,measurement,setting,value
CCn1nc(C)c(Br)c1-c1nc(-c2ccc(C(F)(F)F)cc2)no1,normalized growth,"locus YAL013W, strain DEP1, active compounds read low",1
same,normalized growth,"locus YBR229C, strain ROT2, active compounds read low",0.999
same,normalized growth,[1],1.02
same,normalized growth,"locus YDR150W, strain NUM1, active compounds read low",0.902
same,normalized growth,"locus YEL061C, strain CIN8, active compounds read low",1.01
same,normalized growth,"locus YGR078C, strain PAC10, active compounds read low",1.01
same,normalized growth,[2],1.08
same,normalized growth,"locus YHR087W, strain rtc3, active compounds read low",1
same,normalized growth,"locus YJR043C, strain POL32, active compounds read low",1.01
same,normalized growth,"locus YJR075W, strain HOC1, active compounds read low",1
same,normalized growth,"locus YLR039C, strain RIC1, active compounds read low",0.982
same,normalized growth,"locus YLR058C, strain SHM2 (second series), active compounds read low",1.01
same,normalized growth,"locus YLR085C, strain ARP6, active compounds read low",1.14
same,normalized growth,"locus YLR262C, strain YPT6, active compounds read low",1.03
same,normalized growth,"locus YML094W, strain GIM5, active compounds read low",1.03
same,normalized growth,"locus YMR219W, strain ESC1, active compounds read low",0.999
same,normalized growth,"locus YMR263W, strain SAP30, active compounds read low",1.02
same,normalized growth,"locus YMR307W, strain GAS1, active compounds read low",1.15
same,normalized growth,"locus YNL153C, strain GIM3, active compounds read low",0.985
same,normalized growth,"locus YNL298W, strain CLA4 (second series), active compounds read low",1.04
same,normalized growth,"locus YNL322C, strain KRE1, active compounds read low",1.01
same,normalized growth,"locus YNR030W, strain Alg12, active compounds read low",1.02
same,normalized growth,"locus YOL006C, strain TOP1, active compounds read low",1.14
same,normalized growth,"locus YPL055C, strain LGE1, active compounds read low",0.914
same,normalized growth,"locus YPL241C, strain CIN2, active compounds read low",0.981
same,normalized growth,"locus YPR135W, strain CTF4, active compounds read low",1.02
Cc1nn(Cc2ccc(C(=O)Sc3ccc(C(F)(F)F)cn3)o2)c(C)c1Br,normalized growth,"locus YAR019C, strain CDC15, active compounds read low",0.965
same,normalized growth,"locus YBL105C, strain PKC1, active compounds read low",0.966
same,normalized growth,"locus YBR135W, strain CKS1, active compounds read low",0.955
same,normalized growth,"locus YBR136W, strain MEC1, active compounds read low",0.971
same,normalized growth,"locus YBR160W, strain CDC28, active compounds read low",0.967
same,normalized growth,"locus YDL017W, strain CDC7, active compounds read low",0.969
same,normalized growth,"locus YDL028C, strain MPS1, active compounds read low",0.969
same,normalized growth,[1],0.963
same,normalized growth,"locus YDL108W, strain KIN28, active compounds read low",0.961
same,normalized growth,"locus YDL132W, strain cdc53, active compounds read low",0.952
same,normalized growth,"locus YDL214C, strain PRR2, active compounds read low",0.882
same,normalized growth,"locus YDR052C, strain DBF4, active compounds read low",0.97
same,normalized growth,"locus YDR054C, strain cdc34, active compounds read low",0.953
same,normalized growth,"locus YDR226W, strain ADK1, active compounds read low",0.955
same,normalized growth,"locus YDR477W, strain SNF1, active compounds read low",0.834
same,normalized growth,"locus YER123W, strain YCK3, active compounds read low",0.878
same,normalized growth,"locus YER133W, strain GLC7, active compounds read low",0.898
same,normalized growth,"locus YFL009W, strain cdc4, active compounds read low",0.957
same,normalized growth,"locus YFL029C, strain CAK1, active compounds read low",0.962
same,normalized growth,"locus YFR003C, strain YPI1, active compounds read low",0.968
same,normalized growth,"locus YFR019W, strain FAB1, active compounds read low",0.932
same,normalized growth,"locus YFR028C, strain CDC14, active compounds read low",0.963
same,normalized growth,"locus YGR040W, strain KSS1, active compounds read low",0.81
same,normalized growth,"locus YGR052W, strain FMP48, active compounds read low",0.871
same,normalized growth,"locus YGR092W, strain DBF2, active compounds read low",0.855
same,normalized growth,[2],0.615 (active)
same,normalized growth,[3],0.858
same,normalized growth,"locus YHR082C, strain KSP1, active compounds read low",0.763
same,normalized growth,"locus YHR205W, strain SCH9, active compounds read low",0.566 (active)
same,normalized growth,"locus YIL147C, strain SLN1, active compounds read low",0.969
same,normalized growth,[4],0.827
same,normalized growth,"locus YJL128C, strain PBS2, active compounds read low",0.871
same,normalized growth,"locus YJL157C, strain FAR1, active compounds read low",0.911
same,normalized growth,"locus YJR016C, strain ILV3, active compounds read low",0.955
same,normalized growth,"locus YJR066W, strain TOR1 (second series), active compounds read low",0.885
same,normalized growth,[5],0.76
same,normalized growth,"locus YKL048C, strain ELM1, active compounds read low",0.896
same,normalized growth,"locus YKL067W, strain YNK1, active compounds read low",0.898
same,normalized growth,"locus YKL101W, strain HSL1, active compounds read low",0.861
same,normalized growth,"locus YKL193C, strain SDS22, active compounds read low",0.956
same,normalized growth,"locus YKL203C, strain TOR2, active compounds read low",0.892
same,normalized growth,[6],0.677 (active)
same,normalized growth,"locus YLR133W, strain CKI1, active compounds read low",0.871
same,normalized growth,"locus YLR403W, strain SFP1, active compounds read low",0.722
same,normalized growth,"locus YML070W, strain DAK1, active compounds read low",0.894
same,normalized growth,"locus YMR001C, strain CDC5, active compounds read low",0.958
same,normalized growth,"locus YMR205C, strain PFK2 (second series), active compounds read low",0.881
same,normalized growth,"locus YMR277W, strain FCP1, active compounds read low",0.963
same,normalized growth,"locus YNL006W, strain LST8, active compounds read low",0.972
same,normalized growth,"locus YNL020C, strain ARK1, active compounds read low",0.882
same,normalized growth,"locus YNL161W, strain CBK1, active compounds read low",0.965
same,normalized growth,[7],0.777
same,normalized growth,"locus YNL207W, strain RIO2, active compounds read low",0.953
same,normalized growth,"locus YNL222W, strain SSU72, active compounds read low",0.963
same,normalized growth,"locus YNL307C, strain MCK1 (second series), active compounds read low",0.781
same,normalized growth,"locus YOL078W, strain AVO1, active compounds read low",0.961
same,normalized growth,"locus YOL136C, strain PFK27, active compounds read low",0.872
same,normalized growth,"locus YOR061W, strain CKA2, active compounds read low",0.816
same,normalized growth,"locus YOR119C, strain RIO1, active compounds read low",0.879
same,normalized growth,[8],0.847
same,normalized growth,"locus YOR329C, strain SCD5, active compounds read low",0.978
same,normalized growth,"locus YPL031C, strain PHO85, active compounds read low",0.867
same,normalized growth,"locus YPL153C, strain RAD53, active compounds read low",0.934
same,normalized growth,"locus YPL204W, strain HRR25, active compounds read low",0.925
same,normalized growth,"locus YPL209C, strain IPL1, active compounds read low",0.974
same,normalized growth,[9],0.799 (active)
same,normalized growth,"locus YPR025C, strain CCL1, active compounds read low",0.965
same,normalized growth,"locus YPR106W, strain ISR1, active compounds read low",0.958
same,normalized growth,"locus YPR111W, strain DBF20, active compounds read low",0.93
same,normalized growth,"strain NNK1, active compounds read low",0.928
same,normalized growth,"strain TSCII, active compounds read low",0.961
OC[C@H]1O[C@H](OC[C@H]2O[C@@H](O)[C@H](O)[C@@H](O)[C@@H]2O)[C@H](O)[C@@H](O)[C@H]1O,normalized growth,[2],1.05
same,normalized growth,[3],1.03
same,normalized growth,[4],1.05
same,normalized growth,[5],0.982
same,normalized growth,[6],1.01
same,normalized growth,[7],0.997
same,normalized growth,[8],1.04
same,normalized growth,[9],1.06
